Results as given in PubChem BioAssay (NCATS).
Results filed as inconclusive are left out. Where a call stands in place of a potency, no number is given. Activity calls are given as the source filed them. Calls follow the shape of the dose curve; as a rule, active = well fitted cell-killing curve with a large enough effect; inconclusive = small, poorly fitted or top-dose-only effect, or effect the other way; inactive = no such curve, though single readings can be large or run the other way.
Potency is read from the fitted curve at half-maximal effect.

Assay: Quantitative High-Throughput drug screen in 47 multiple myeloma cell lines against the NCATS MIPE library collection: KMS28PE_JCRB cell viability assay (AID 1918983); also: nearly all actives have a fitted effect of over 35% in size
Settings: KMS28PE multiple myeloma viability, CellTiter-Glo ATP, 48 h; series mostly up to 45.8 µM
Description: PI: Beverly A. Mock Ph.D.
Laboratory of Cancer Biology and Genetics,
Center for Cancer Research, National Cancer Institute,
National Institute of Health, Bethesda, Maryland
Drug resistance and disease progression are common in multiple myeloma (MM) patients, underscoring the need for new therapeutic combinations. […] We hypothesized that effective combinations would reduce MYC expression and enhance p16 activity. […] These preclinical data identify potentially useful drug combinations for evaluation in drug-resistant MM and reveal potential mechanisms of combined drug sensitivity.
Described herein is the primary MIPE qHTS used to cherrypick compounds. Validated compounds were then further tested for potential synergistic activiy.
[1] Peat TJ, Gaikwad SM, Dubois W, Gyabaah-Kessie N, Zhang S, Gorjifard S, Phyo Z, Andres M, Hughitt VK, Simpson RM, Miller MA, Girvin AT, Taylor A, Williams D, D'Antonio N, Zhang Y, Rajagopalan A, Flietner E, Wilson K, Zhang X, Shinn P, Klumpp-Thomas C, McKnight C, Itkin Z, Chen L, Kazandijian D, Zhang J, Michalowski AM, Simmons JK, Keats J, Thomas CJ, Mock BA. Drug combinations identified by high-throughput screening promote cell cycle transition and upregulate Smad pathways in myeloma. Cancer Lett. 2023 Aug 1;568:216284. doi: 10.1016/j.canlet.2023.216284. Epub 2023 Jun 24. PMID: 37356470; PMCID: PMC10408729.
SEQUENCE No. (e.g., 1, 2, 3, etc.); […] (e.g., Cells, Incubation, Reagent, etc.); VALUE and DESCRIPTION.
1; Cells; 5 uL; white, solid bottom 1536-well Greiner assay plate.
2; Compounds; 23 nL; Kalypsis pin tool (Wako USA) equipped with a 1536-well pin head to transfer to the assay plates.
3; Incubation; 48 hours; 37C incubation.
4; Reagent;5uL; CellTiter Glo (Promega).
5; Detector; 425V; Luminescence; Viewlux PerkinElmer.
NOTES (numbers refer to Sequence numbers above)
1. The cell-based screening methods employed in this study were like those previously published. Briefly, the corresponding myeloma cell lines were screened in 1,536-well plates with 500 cells, 5-uL per well for inhibition of cell viability (assessed by measuring ATP levels with CellTiterGlo).
2. NCATS MIPE 4.0 library of approved and investigational drugs were added using the Kalypsis pin tool. Wells treated with DMSO only for 100% viability and media only for 0% viability were used as controls.
3. The assay plates were covered and incubated for 48 hours in a 37C, 5% CO2 incubator with controlled humidity.
4. After 48 hours, CellTilter-GloTM luminescent substrate mix (Promega) reagent was added to the assay plate and plates we incubated for 5 min at room temperature.
5. Signal was measured as median relative luminescence units on a ViewLux (PerkinElmer) multiplate reader.
[1] Heske CM, Davis MI, Baumgart JT, Wilson K, Gormally MV, Chen L, Zhang X, Ceribelli M, Duveau DY, Guha R, Ferrer M, Arnaldez FI, Ji J, Tran HL, Zhang Y, Mendoza A, Helman LJ, Thomas CJ. Matrix Screen Identifies Synergistic Combination of PARP Inhibitors and Nicotinamide Phosphoribosyltransferase (NAMPT) Inhibitors in Ewing Sarcoma. Clin Cancer Res. 2017 Dec 1;23(23):7301-7311. doi: 10.1158/1078-0432.CCR-17-1121. Epub 2017 Sep 12. PMID: 28899971; PMCID: PMC6636827.
With CCN(C)C(=O)Oc1cccc([C@H](C)N(C)C)c1 the Potency was “inactive”. With CCOC(=O)[C@H](CCc1ccccc1)N[C@H]1CCc2ccccc2N(CC(=O)O)C1=O the Potency was 20.9 µM (active). In the case of COc1cnc(NS(=O)(=O)c2ccc(N)cc2)nc1, the Potency is reported as “inactive”. For CC1=NN(c2ccccc2)C(=O)C1, the Potency was “inactive”. For Nc1nc(N)c2nc(CNc3ccc(C(=O)NC(CCC(=O)O)C(=O)O)cc3)cnc2n1 (stereo not given), the Potency was “inactive”. With CN(C)c1ccc(C(=C2C=CC(=[N+](C)C)C=C2)c2ccc(N(C)C)cc2)cc1 the Potency was 0.105 µM (active). In the case of Cc1cccc(Nc2ccncc2S(=O)(=O)NC(=O)NC(C)C)c1, the Potency is reported as “inactive”. For O=S(=O)(O)CCS, the Potency was “inactive”. In the case of CN(CCOc1ccc(CC2SC(=O)NC2=O)cc1)c1ccccn1 (stereo not given), the Potency is reported as “inactive”. In the case of O=C(O)C1CCCN(CCC=C(c2ccccc2)c2ccccc2)C1 (stereo not given), the Potency is reported as “inactive”. In the case of CCOC(=O)c1ccc(OC(=O)CCCCCN=C(N)N)cc1, the Potency is reported as “inactive”. With CCCc1cc(C(N)=S)ccn1 the Potency was “inactive”. For O=C(O)c1ccc(-n2nc(-c3ccccc3O)nc2-c2ccccc2O)cc1, the Potency was “inactive”. For CC(C)(C#N)c1cc(Cn2cncn2)cc(C(C)(C)C#N)c1, the Potency was “inactive”. With Cc1onc(-c2ccccc2Cl)c1C(=O)N[C@@H]1C(=O)N2[C@@H]1SC(C)(C)[C@@H]2C(=O)O the Potency was “inactive”. With CNCC[C@H](Oc1cccc2ccccc12)c1cccs1 the Potency was 18.7 µM (active). In the case of Cc1ccc(S(=O)(=O)N[C@@H](Cc2ccccc2)C(=O)CCl)cc1, the Potency is reported as 20.9 µM (active). In the case of Oc1c(Cl)cc(Cl)c2cccnc12, the Potency is reported as 20.9 µM (active). With CCn1cc(C(=O)O)c(=O)c2cc(F)c(N3CCNCC3)cc21 the Potency was 2.96 µM (active). With OCc1ccc(-c2nn(Cc3ccccc3)c3ccccc23)o1 the Potency was “inactive”. In the case of CC(C(=O)O)c1ccc2c(c1)CC(=O)c1ccccc1S2 (stereo not given), the Potency is reported as “inactive”. For Cc1nnc(C(=O)NC(C)(C)c2nc(C(=O)NCc3ccc(F)cc3)c(O)c(=O)n2C)o1, the Potency was “inactive”. With CCOCC(O)COc1ccc(NC(=O)CC[S+](C)C)cc1 (stereo not given) the Potency was “inactive”. With COC(=O)Nc1nc2ccc(C(=O)c3ccccc3)cc2[nH]1 the Potency was 1.87 µM (active). In the case of NC(=O)c1cccnc1, the Potency is reported as “inactive”. In the case of CC(=O)[C@H]1CC[C@H]2[C@@H]3CC=C4C[C@@H](O)CC[C@]4(C)[C@H]3CC[C@]12C, the Potency is reported as “inactive”. In the case of CCCCS(=N)(=O)CCC(N)C(=O)O (stereo not given), the Potency is reported as “inactive”. In the case of CNS(=O)(=O)CCc1ccc2[nH]cc(C3CCN(C)CC3)c2c1, the Potency is reported as “inactive”. In the case of NC(N)=NC(N)=NCCc1ccccc1, the Potency is reported as 5.26 µM (active). With CCN(CC)CC#CCOC(=O)C(O)(c1ccccc1)C1CCCCC1 (stereo not given) the Potency was “inactive”. In the case of COc1ccc2cc3[n+](cc2c1OC)CCc1cc2c(cc1-3)OCO2, the Potency is reported as 16.6 µM (active). For COc1cc(NS(=O)(=O)c2ccc(N)cc2)nc(OC)n1, the Potency was “inactive”. For CS(=O)(=O)c1ccc([C@@H](O)[C@@H](CO)NC(=O)C(Cl)Cl)cc1, the Potency was “inactive”. With COc1cc2nc(N3CCCN(C)CC3)nc(NC3CCN(Cc4ccccc4)CC3)c2cc1OC the Potency was 16.6 µM (active). With CCN[C@H]1C[C@H](C)S(=O)(=O)c2sc(S(N)(=O)=O)cc21 the Potency was “inactive”. For NNC(=O)c1ccncc1, the Potency was “inactive”. With CC(C)OC(=O)C(C(=O)OC(C)C)=C1SC=CS1 the Potency was “inactive”. With CC(C)(Sc1cc(C(C)(C)C)c(O)c(C(C)(C)C)c1)Sc1cc(C(C)(C)C)c(O)c(C(C)(C)C)c1 the Potency was “inactive”. For COCCCOc1cc(C[C@@H](C[C@H](N)[C@@H](O)C[C@H](C(=O)NCC(C)(C)C(N)=O)C(C)C)C(C)C)ccc1OC, the Potency was “inactive”. For CC(C)C[C@H](NC(=O)[C@H](CCc1ccccc1)NC(=O)CN1CCOCC1)C(=O)N[C@@H](Cc1ccccc1)C(=O)N[C@@H](CC(C)C)C(=O)[C@@]1(C)CO1, the Potency was 0.003 µM (active).
